# SW480 rerep = induces DNA re-replication in SW480 colon adenocarcinoma cells; SW480 DNA re-replication, Hoechst DNA content imaging, 48 h; Potency, µM (doses to about 46.1 µM), usual class: activators; 340,000 compounds, 1.8% hits; AID 624297; note: nearly all actives have a fitted effect of over 55% in size
#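 250 cells/well; 23 nL cpd via pin tool; 48 hr, 37 C, 5% CO2; Hoechst 40 min; imager read of total nuclear intensity, ex 405/em 500-530 nm.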
# RORg inh = ROR gamma (mouse) transcription inhibition; AID 2551; Potency, µM (titrated, usually from 53.6 µM), usual class: inhibitors; Drosophila S2 Gal4-RORgamma UAS-luciferase reporter, 20 h; 310,000 compounds, 5.4% hits; note: nearly all actives have a fitted effect of over 60% in size
# Target sequence (P51450 whole entry, looked up, the tested form may be a part): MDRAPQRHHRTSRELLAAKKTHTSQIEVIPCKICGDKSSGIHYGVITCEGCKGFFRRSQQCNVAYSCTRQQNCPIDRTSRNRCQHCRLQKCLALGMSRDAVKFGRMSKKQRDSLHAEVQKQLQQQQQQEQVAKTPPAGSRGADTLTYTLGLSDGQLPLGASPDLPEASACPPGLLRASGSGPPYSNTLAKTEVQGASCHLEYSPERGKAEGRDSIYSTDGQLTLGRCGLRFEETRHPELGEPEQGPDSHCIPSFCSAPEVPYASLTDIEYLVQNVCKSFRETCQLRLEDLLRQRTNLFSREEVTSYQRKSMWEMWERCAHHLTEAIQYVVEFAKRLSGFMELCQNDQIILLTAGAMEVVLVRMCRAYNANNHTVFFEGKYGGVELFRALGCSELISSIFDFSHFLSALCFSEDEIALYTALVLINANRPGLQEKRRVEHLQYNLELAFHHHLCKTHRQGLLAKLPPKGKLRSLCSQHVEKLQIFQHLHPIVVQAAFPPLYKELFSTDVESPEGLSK
#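 Stable Schneider cell line, Gal4 DNA-binding domain fused to ROR gamma, UAS-luciferase. Cmpd 1 hr RT → CuSO4 700 uM final → 20 hr RT → luciferase reagent 10 min → luminescence.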
# VP16 counter = inhibits Gal4-VP16 luciferase reporter, ROR gamma counter-screen | Drosophila S2 Gal4-VP16 UAS-luciferase, luminescence, 20 h | Potency, µM (highest dose often 53.6 µM), most hits filed as inhibitors | 310,000 compounds, 3.5% hits;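 note: Gal4-VP16 expression switched on by copper sulfate through the metallothionein promoter; nearly all actives have a fitted effect of over 50% in size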
# IL-1B inflam inh = inflammasome signaling inhibition, IL-1 beta readout; activity change, % at 57.5 µM; AID 743279; 360,000 compounds, 4.7% hits; THP-1 LPS/ATP IL-1B secretion, AlphaLISA, 16 h; hits give low values; in the data active = activity change below about -50%; inconclusive = mostly about -30% to -49%
#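 THP-1 cells pretreated 1 hr with compounds (up to 57.5 uM final), then stimulated with LPS (250 ng/mL final) plus ATP (1.25 mM final); secreted IL-1B measured by AlphaLISA after 16 hr, decreased signal indicating inhibition.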
# MCF10A rerep = inducers of DNA re-replication in MCF 10A breast cells; MCF 10A DNA re-replication, Hoechst nuclear intensity, 48 h; Potency, µM (doses to about 46.1 µM), actives largely listed as activators; 350,000 compounds, 2.9% hits; note: nearly all actives have a fitted effect of over 50% in size
# A number is an active result; – = inactive; ? = inconclusive; · = no result given; ! = not confirmed by another sample; [ ] = dose if it differs, or a comment. This is a sample that favours compounds with a hit; in the whole collection about 11% have one here. Unless noted, calls come from the whole dose curve; as a rule, active = well fitted curve in the direction sought with a large enough effect; inconclusive = small, poorly fitted or top-dose-only effect, or another doubt; inactive = no such curve, though single readings can be large; an effect the other way counts as inactive or inconclusive.
SMILES,SW480 rerep,RORg inh,VP16 counter,IL-1B inflam inh,MCF10A rerep
CCNC(=O)C1CCCN(C(=O)c2ccc3c(c2)OCO3)CC1 (configuration not stated),·,·,·,–,·
COc1ccc(CNC(=O)C(C#N)c2nc3ccccc3nc2N2CCN(C)CC2)cc1 (configuration not stated),–,–,–,-52,–
CCN(CC)C(=O)C(C)N(C#N)c1nc(Cl)nc(N(C)C)n1 (configuration not stated),–,–,–,-98,–
Cc1ccc(CNC(=O)c2ccc(CNS(=O)(=O)c3ccc4c(c3)C(C)(C)C(=O)N4C)cc2)o1,–,–,–,–,–
CCN(CC)c1ccc2cc(C(=O)Nc3ccccn3)c(=O)oc2c1,?,?,?,–,1.3µM
CC1(c2ccc(Cl)c(Cl)c2)NC(=S)N2C1NC(=S)N2c1ccccc1 (configuration not stated),–,?,–,-73,–
COc1ccc(S(=O)(=O)Nc2cc(SCC(=O)O)c(O)c3ccccc23)cc1,?,?,–,-58.7,–
CCN1C(=NCCCCO)N[C@@H](c2ccccc2)C(C(=O)OC)=C1C,·,–,–,·,·
CC(C)[C@@H](OCc1ccccc1)[C@H](C)CO/N=C1/[C@H]2OC2[C@@H](O)[C@H]2[C@H]1CCn1c(=O)n(-c3ccccc3)c(=O)n12 (some centres not stated),·,–[10 µM],–[10 µM],·,·
CCN(CC)c1ccc(/C=N/NC(=O)c2ccco2)c(O)c1,1.46µM,0.794µM,3.16µM,–,20.6µM
Cc1c(C(=O)c2ccc(Cl)c(Cl)c2)cnc2cc3c(cc12)OCO3,?,?,?,–,–
CCOC(=O)CN1NC2(CCCCCCC2)NC1=S,–,4µM,–,–,–
CC(=O)O[C@]1(C)CC[C@]23CC1C(C)(C)C2CC[C@@H]3C (some centres not stated),·,–,–,·,·
Cc1ccc(C)c(N(C(=O)Cc2cccs2)C(C(=O)NC2CCCC2)c2ccc(C)o2)c1 (configuration not stated),–,–,–,–,–
Cc1[nH]n(-c2ccccc2)c(=O)c1N=Nc1nccs1,?,5.62µM,5.62µM,–,?
CN(CC(=O)Nc1ccccc1Cl)C(=O)COC(=O)/C=C/c1cccc(C(F)(F)F)c1,–,·,·,–,–
COc1cccc(/C=N/n2c(-c3cccs3)n[nH]c2=S)c1,–,7.1µM,–,–,–
Cc1ccccc1NC(=O)COC(=O)c1ccc(C)c(S(=O)(=O)N2CCCCC2)c1,·,·,·,–,·
O=C(/C=C/c1ccco1)NCc1ccccn1,–,4.5µM,–,–,–
COc1ccc(CCNC(=O)C2CCCN2S(=O)(=O)c2cccc3nsnc23)cc1OC (configuration not stated),–,–,–,–,–
O=C(CSc1nnnn1C1CC2CCC1C2)Nc1ccnc2ccccc12 (configuration not stated),–,?,0.0022µM,–,–
CN(C)CCSc1nnc2sc3ccccc3n12,–,–,–,–,–
COc1ccc(C(=O)c2ccc([N+](=O)[O-])cc2)c(OC)c1OC,–,·,·,–,–
N#Cc1ccc(-c2ccc(C3Nc4ccccc4C(=O)N3O)o2)cc1 (configuration not stated),–,·,·,·,–
COc1ccc(C(=O)NCCS(=O)(=O)N2CCN(C(=O)c3ccco3)CC2)cc1,4.11µM,·,·,–,–
SMILES,SW480 rerep,RORg inh,VP16 counter,IL-1B inflam inh,MCF10A rerep
C=CCn1c(=O)c2ccccc2n2c(SCc3nnc(-c4ccccc4Br)o3)nnc12,–,–,–,–,23µM
COc1ccccc1C(=O)Nc1ccc2[nH]ncc2c1,–,–,–,-61,–
COc1cc2c(cc1OC)C(c1ccc(SC)cc1)CC(=O)N2 (configuration not stated),–,–,–,–,4.61µM
COCCNC(=O)C1(C)CCN(C(=O)c2sccc2C)C1 (configuration not stated),·,·,·,–,·
COc1ccccc1NS(=O)(=O)c1ccc(C(=O)NCC(c2ccc(F)cc2)N2CCOCC2)cc1 (configuration not stated),–,·,·,–,–
CCOC(=O)C1=C(C)Nc2nc3ccccc3n2C1c1ccccc1 (configuration not stated),–,–,–,–,–
O=Cc1c(Sc2ccccc2)nc2ccccn2c1=O,–,–,–,-113.6,?
COCCN(C(=O)C(C)C)c1nnc(-c2cccc(C)c2)s1,–,–,–,-53,–
CCN1CNC(=S)N(c2cc(C)ccc2C)C1,–,?,–,–,–
Cc1ccnc(NC(=O)CNC(=O)c2cccs2)c1,?,·,·,–,–
CO/N=C/C(=N\Nc1ccccc1)C(=O)c1ccccc1,–,?,–,–,–
Nc1ccc(Oc2ccc([N+](=O)[O-])cc2[N+](=O)[O-])cc1,–,8.9µM,–,–,–
COC(=O)c1cccc(NC(=O)NC(=O)c2ccccc2Cl)c1,–,?,–,–,–
O=[N+]([O-])c1ccc(N=Nc2ccc(O)c3ccccc23)cc1,?,·,·,-76,?
CCN(CC)C(=O)CSc1nc2c(sc(=S)n2-c2ccccc2)c(=O)n1Cc1ccco1,?,?,–,-64,?
CCCOc1ccc2c3c(c(=O)oc2c1OCCC)CCCC3,–,?,–,–,–
CC(C)(C)N=C1NN=C(c2cc3ccccc3o2)CS1,11.6µM,6.31µM,?,–,?
CCN1C(=O)[C@H]2[C@@H](c3ccc(-c4ccc(OC)cc4)cc3)N[C@@](C)(C(=O)OC)[C@H]2C1=O,–[9.22 µM],·,·,–,–
O=C(Nc1ccncc1)Nc1cccc(F)c1,–,–,–,-80,–
CCC[C@@H]1CC2=CC(=O)CC[C@]2(C)[C@H]2CC[C@@]3(C)[C@@H](CC[C@@]34CCC(=O)O4)[C@H]12,·,–,–,·,·
O=C1C(Cl)=C(N2CCCCC2)C(=O)C(Cl)=C1c1cnc(N2CCCCC2)s1,5.8µM,?,?,-71.3,5.8µM
CC(=O)N[C@H]1CSSC[C@@H](C(=O)N2CCC[C@H]2C(=O)N2CCC[C@H]2C(=O)N[C@@H](CCCCN)C(=O)N[C@@H](CC(=O)O)C(N)=O)NC(=O)CNC(=O)[C@H](Cc2c[nH]c3ccccc23)NC(=O)[C@H](CCCNC(=N)N)NC(=O)[C@@H](Cc2ccc(Cl)c(Cl)c2)NC(=O)[C@H](Cc2cnc[nH]2)NC(=O)[C@H](CCC(=O)O)NC1=O,·,–,–,·,·
COCc1cc(C)nc(OCC(=O)N/N=C/c2ccccc2O)c1C#N,–,16µM,–,–,–
Cc1c(OCC(=O)NCC(O)c2ccccc2)ccc2c(-c3ccccc3)cc(=O)oc12 (configuration not stated),–,?,–,-63,–
Cc1ccccc1OCC(=O)N/N=C/c1cn(C)c2ccccc12,–,?,–,–,–
O=C(Nc1cc(Cl)ccc1O)c1cc2n(n1)C(C(F)(F)F)CC(c1ccc3c(c1)OCO3)N2 (configuration not stated),–,–,–[0.365 µM],-87,–
Cc1ccc(-n2nc(C)c(/C=N/n3c(C)n[nH]c3=S)c2Cl)cc1,–,3.5µM,–,–,–
CN1c2ccccc2C(C)(C)[C@]12C=Cc1cc(O)ccc1O2,?,–,16µM,–,?
